From PubChem BioAssay (NCATS)
Results filed as inconclusive are left out. A call without a number means that no potency is given here. Active and inactive are the calls of the source. Unless noted, calls follow the shape of the dose curve; as a rule, active = well fitted curve in the direction sought with a large enough effect; inconclusive = small, poorly fitted or top-dose-only effect, or another doubt; inactive = no such curve, though single readings can be large; an effect the other way counts as inactive or inconclusive.

Experiments:
[1] = target: Calcium and integrin-binding protein 1 (Homo sapiens) (UniProt Q99828); experiment: Primary qHTS for Identification of Calcium Integrin Binding Protein 1 (CIB1) Competitor (AID 1508620);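 also: GST tagged CIB1 binding a fluorescein labelled alphaIIb integrin peptide tracer; top concentration of the series differs between compounds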
Chain of Calcium and integrin-binding protein 1 (Homo sapiens) (Q99828 whole entry, looked up): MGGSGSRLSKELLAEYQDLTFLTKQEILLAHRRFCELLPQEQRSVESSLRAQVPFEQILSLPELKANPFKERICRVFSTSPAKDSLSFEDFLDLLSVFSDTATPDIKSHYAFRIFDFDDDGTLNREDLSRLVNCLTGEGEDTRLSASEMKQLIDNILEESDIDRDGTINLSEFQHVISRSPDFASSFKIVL
Outline: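 CIB1-GST (1 uM final) and compound incubated 15 min at room temperature before adding FITC-alphaIIb peptide tracer (100 nM final). Competition for binding read by fluorescence polarization (ex 480, em 540) after another 15 min at room temperature.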

[2] = target: Rap guanine nucleotide exchange factor 3 (Homo sapiens) (UniProt O95398); experiment: Confirmatory qHTS for agonist of cAMP-regulated guanine nucleotide exchange factor 3 (EPAC1) (AID 1645881);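 also: EPAC1 catalysed release of BODIPY-GDP from Rap1B seen as fluorescence loss; nearly all actives have a fitted effect of over 75% in size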
Chain of Rap guanine nucleotide exchange factor 3 (Homo sapiens) (O95398 whole entry, looked up): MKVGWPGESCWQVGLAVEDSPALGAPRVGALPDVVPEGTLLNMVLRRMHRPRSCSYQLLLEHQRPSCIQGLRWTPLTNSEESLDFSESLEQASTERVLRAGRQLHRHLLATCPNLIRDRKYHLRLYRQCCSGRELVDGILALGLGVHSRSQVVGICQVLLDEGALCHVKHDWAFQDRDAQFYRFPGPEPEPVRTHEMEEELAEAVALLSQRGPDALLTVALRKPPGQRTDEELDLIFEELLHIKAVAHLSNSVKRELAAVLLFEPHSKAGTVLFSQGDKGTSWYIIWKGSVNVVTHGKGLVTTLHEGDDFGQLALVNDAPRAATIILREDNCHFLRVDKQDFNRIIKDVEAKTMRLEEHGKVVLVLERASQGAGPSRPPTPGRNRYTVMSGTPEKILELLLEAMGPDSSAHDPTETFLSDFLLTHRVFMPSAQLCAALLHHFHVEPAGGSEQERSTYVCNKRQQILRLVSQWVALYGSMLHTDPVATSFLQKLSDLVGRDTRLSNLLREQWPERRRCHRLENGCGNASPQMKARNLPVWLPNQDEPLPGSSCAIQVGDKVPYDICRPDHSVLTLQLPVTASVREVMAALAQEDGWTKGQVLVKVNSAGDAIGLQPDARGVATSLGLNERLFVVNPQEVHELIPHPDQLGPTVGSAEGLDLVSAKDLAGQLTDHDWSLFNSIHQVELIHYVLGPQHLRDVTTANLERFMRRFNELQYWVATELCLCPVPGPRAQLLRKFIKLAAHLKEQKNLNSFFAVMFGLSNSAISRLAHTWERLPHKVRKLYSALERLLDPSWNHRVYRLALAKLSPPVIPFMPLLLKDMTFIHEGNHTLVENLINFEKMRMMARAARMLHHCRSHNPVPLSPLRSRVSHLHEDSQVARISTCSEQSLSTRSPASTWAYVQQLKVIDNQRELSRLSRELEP

[3] = target: Rap guanine nucleotide exchange factor 4 (Homo sapiens) (UniProt Q8WZA2); experiment: Confirmatory qHTS for agonist of cAMP-regulated guanine nucleotide exchange factor 4 (EPAC2) (AID 1645884);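 also: nucleotide exchange releases bodipy-GDP from Rap1 and this lowers its fluorescence; nearly all actives have a fitted effect of over 65% in size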
Chain of Rap guanine nucleotide exchange factor 4 (Homo sapiens) (Q8WZA2 whole entry, looked up): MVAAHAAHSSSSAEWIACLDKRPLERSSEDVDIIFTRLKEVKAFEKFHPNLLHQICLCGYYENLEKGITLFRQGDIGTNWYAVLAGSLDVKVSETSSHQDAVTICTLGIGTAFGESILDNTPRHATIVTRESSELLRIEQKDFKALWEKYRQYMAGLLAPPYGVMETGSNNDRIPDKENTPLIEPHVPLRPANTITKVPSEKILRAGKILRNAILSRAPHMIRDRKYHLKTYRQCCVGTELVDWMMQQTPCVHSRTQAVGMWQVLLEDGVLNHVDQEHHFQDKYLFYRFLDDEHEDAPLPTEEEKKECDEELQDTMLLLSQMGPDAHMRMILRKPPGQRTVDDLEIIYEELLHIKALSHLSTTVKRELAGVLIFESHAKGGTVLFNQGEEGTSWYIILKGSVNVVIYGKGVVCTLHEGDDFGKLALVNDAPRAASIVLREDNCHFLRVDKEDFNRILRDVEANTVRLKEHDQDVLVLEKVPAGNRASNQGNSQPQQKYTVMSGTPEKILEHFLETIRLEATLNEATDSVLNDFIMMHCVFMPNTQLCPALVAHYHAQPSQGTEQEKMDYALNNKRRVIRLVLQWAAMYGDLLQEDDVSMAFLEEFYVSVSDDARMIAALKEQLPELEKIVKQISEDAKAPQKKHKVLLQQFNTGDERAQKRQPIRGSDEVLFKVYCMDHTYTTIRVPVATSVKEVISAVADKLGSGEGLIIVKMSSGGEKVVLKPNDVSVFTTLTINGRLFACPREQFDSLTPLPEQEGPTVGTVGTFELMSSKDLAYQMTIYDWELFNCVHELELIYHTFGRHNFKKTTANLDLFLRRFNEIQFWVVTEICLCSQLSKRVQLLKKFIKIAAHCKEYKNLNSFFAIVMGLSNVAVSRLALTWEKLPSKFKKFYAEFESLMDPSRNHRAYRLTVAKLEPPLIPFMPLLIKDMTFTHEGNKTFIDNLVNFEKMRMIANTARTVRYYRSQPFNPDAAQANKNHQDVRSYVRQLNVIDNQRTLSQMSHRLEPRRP

[4] = target: Rap guanine nucleotide exchange factor 4 (Homo sapiens) (UniProt Q8WZA2); experiment: Confirmatory qHTS for antagonist of cAMP-regulated guanine nucleotide exchange factor 4 (EPAC2) (AID 1645885); also: nearly all actives have a fitted effect of over 25% in size
[5] = target: Mitogen-activated protein kinase 10 (Mus musculus) (UniProt Q61831); experiment: JNK3 AlphaScreen Assay (AID 530; active = well fitted curve in either direction with a large enough effect, not every such curve was filed as active;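 also: kinase came from lysate of stimulated human HepG2 cells; signal reports phosphorylation of biotinylated GST-cJun 1-79 at Ser73 with 10 µM ATP; series mostly up to about 57 µM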)
Outline: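 Room-temperature AlphaScreen kinase assay; pre-activated HepG2 lysate as JNK3 source, biotin-GST-cJun(1-79) substrate, 10 uM ATP, compound 15 min preincubation.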

[6] = target: Cytochrome P450 3A4 (Homo sapiens) (UniProt P08684); experiment: qHTS Assay for Inhibitors and Substrates of Cytochrome P450 3A4 (AID 884); also: series mostly up to about 57 µM; nearly all actives have a fitted effect of over 50% in size
Chain of Cytochrome P450 3A4 (Homo sapiens) (P08684 whole entry, looked up): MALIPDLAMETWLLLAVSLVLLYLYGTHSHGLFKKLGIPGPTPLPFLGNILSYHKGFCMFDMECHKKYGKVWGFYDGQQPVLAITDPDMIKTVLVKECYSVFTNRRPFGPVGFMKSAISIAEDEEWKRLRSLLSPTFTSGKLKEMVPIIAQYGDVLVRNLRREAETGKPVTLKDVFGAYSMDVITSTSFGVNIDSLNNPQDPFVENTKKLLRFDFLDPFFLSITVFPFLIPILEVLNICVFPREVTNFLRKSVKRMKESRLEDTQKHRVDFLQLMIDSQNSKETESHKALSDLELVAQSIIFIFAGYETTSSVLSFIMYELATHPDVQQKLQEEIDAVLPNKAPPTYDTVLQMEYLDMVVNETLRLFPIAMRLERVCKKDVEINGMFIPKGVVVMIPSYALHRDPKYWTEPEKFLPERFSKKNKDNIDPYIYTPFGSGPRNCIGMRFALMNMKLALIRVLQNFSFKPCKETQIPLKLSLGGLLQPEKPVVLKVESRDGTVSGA
Outline: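 20 nM human CYP3A4 with 25 uM Luciferin-PPXE (at KM) in 200 mM KPO4, preincubated 10 min with compound; NADPH regeneration started a 60 min RT reaction. Luciferin detected by luminescence, normalized to 57 uM ketoconazole as full inhibition.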

[7] = qHTS for Inhibitors of Ubiquitin-specific Protease USP2a Using CHOP2 as the Reporter: Cytotox Assay (AID 652170); also: series mostly up to about 46 µM; nearly all actives have a fitted effect of over 70% in size
Outline: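 HCT116 human colon cancer cells, 600 per well in DMEM with 10% FBS, exposed to compounds for 72 hr at 37 deg C. ATP measured by CellTiter-Glo luminescence, normalized to DMSO cells and no-cell background.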

[8] = target: Ubiquitin carboxyl-terminal hydrolase 2 (Homo sapiens) (UniProt O75604); experiment: qHTS for Inhibitors of Ubiquitin-specific Protease USP2a Using CHOP2 as the Reporter: K484 Substrate (AID 652173);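 also: cleavage of internally quenched K48 di-ubiquitin substrate measured as rising fluorescence over time; potency is read from the fitted curve at half-maximal effect; nearly all actives have a fitted effect of over 70% in size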
Chain of Ubiquitin carboxyl-terminal hydrolase 2 (Homo sapiens) (O75604 whole entry, looked up): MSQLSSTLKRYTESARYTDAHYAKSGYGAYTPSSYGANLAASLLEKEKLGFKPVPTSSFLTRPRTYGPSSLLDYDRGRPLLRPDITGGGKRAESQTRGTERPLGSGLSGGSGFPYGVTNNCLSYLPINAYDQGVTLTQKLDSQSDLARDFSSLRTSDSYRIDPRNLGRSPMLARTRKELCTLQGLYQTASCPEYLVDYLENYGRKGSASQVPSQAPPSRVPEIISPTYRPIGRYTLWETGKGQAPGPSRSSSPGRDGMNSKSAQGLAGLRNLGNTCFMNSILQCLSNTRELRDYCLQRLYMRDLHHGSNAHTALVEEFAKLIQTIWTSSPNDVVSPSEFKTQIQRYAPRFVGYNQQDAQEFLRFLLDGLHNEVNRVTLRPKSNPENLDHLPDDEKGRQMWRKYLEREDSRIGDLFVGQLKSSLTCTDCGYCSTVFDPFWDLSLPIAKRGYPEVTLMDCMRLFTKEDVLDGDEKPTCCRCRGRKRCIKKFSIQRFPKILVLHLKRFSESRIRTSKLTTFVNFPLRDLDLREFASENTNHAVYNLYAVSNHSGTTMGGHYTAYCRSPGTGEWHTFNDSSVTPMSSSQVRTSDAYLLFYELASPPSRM
Outline: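 USP2 (dispensed at 5 nM) was pinned with compounds, then DiUb K48 internally quenched fluorescent substrate (dispensed at 100 nM) was added. The buffer was 20 mM Tris pH 8, 2 mM beta-mercaptoethanol and 0.05% CHAPS. Cleavage was read kinetically as rising fluorescence, Ex 525/Em 598.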

[9] = target: Rap guanine nucleotide exchange factor 3 (Homo sapiens) (UniProt O95398); experiment: Confirmatory qHTS for antagonist of cAMP-regulated guanine nucleotide exchange factor 3 (EPAC1) (AID 1645880); also: potency is read from the fitted curve at half-maximal effect; nearly all actives have a fitted effect of over 55% in size
Outline: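 Nucleotide exchange uses 100 nM EPAC1, 250 nM RAP1B-BODIPY-GDP and 50 uM GDP, with compounds in a concentration-titration series. After 5 min at room temperature, fluorescence (480 nm ex/540 nm em) is read every 5 min for 30 min. Data are normalized to control ATA and DMSO.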

[10] = target: Rap guanine nucleotide exchange factor 3 (Homo sapiens) (UniProt O95398); experiment: Counterscreen qHTS for agonist of cAMP-regulated guanine nucleotide exchange factor 3 (EPAC1) (AID 1645889); also: nearly all actives have a fitted effect of over 40% in size
Outline: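 Rap1B-BODIPY-GDP 250 nM + GDP 50 uM; cpds 7-pt, final 9.74 nM–152 uM (activator mode) or from 7.32 nM upwards (inhibitor mode); RT; FI 480/540 nm at 5 and 30 min, then ± cAMP, reread.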

[11] = target: Glutathione peroxidase 1 (Homo sapiens) (UniProt P07203); experiment: Primary qHTS Assay for Inhibitors of Recombinant Selenoprotein Glutathione Peroxidase 1 (GPX1) (AID 1845191); also: nearly all actives have a fitted effect of over 65% in size
Chain of Glutathione peroxidase 1 (Homo sapiens) (P07203 whole entry, looked up): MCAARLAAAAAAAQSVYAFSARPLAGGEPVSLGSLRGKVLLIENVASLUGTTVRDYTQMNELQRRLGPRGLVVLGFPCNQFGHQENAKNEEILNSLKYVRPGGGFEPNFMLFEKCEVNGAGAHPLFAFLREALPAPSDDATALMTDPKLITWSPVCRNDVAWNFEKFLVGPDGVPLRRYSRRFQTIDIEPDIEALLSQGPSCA
Outline: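 10 nM GPX1 + cpd, 30 min RT; start w/ 1 mM GSH, 0.5 mM cumene hydroperoxide, 0.5 mM NADPH, 100 nM GR, 0.01% BSA; buffer 50 mM Tris-HCl pH 7.5, 2 mM EDTA, 150 mM NaCl; Fl 340/450, 0 & 15 min.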

[12] = target: Phospholipid hydroperoxide glutathione peroxidase GPX4 (Homo sapiens) (UniProt P36969); experiment: Primary qHTS Assay for Inhibitors of Recombinant Selenoprotein Glutathione Peroxidase 4 (GPX4) (AID 1845192); details: outcome: dose series up to 50 µM unless noted; also: series mostly up to about 50 µM; nearly all actives have a fitted effect of over 65% in size
Chain of Phospholipid hydroperoxide glutathione peroxidase GPX4 (Homo sapiens) (P36969 whole entry, looked up): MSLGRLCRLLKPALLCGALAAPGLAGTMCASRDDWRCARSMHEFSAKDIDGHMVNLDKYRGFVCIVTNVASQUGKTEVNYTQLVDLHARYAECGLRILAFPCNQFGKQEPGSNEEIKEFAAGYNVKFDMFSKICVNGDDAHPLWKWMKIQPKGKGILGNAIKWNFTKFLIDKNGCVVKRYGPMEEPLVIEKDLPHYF
Outline: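 NADPH consumption, followed by fluorescence at 340/450 nm between 0 and 15 min, reports GPX4 activity via coupled glutathione reductase (100 nM). Enzyme 200 nM was pre-exposed to compound 30 min; 0.5 mM cumene hydroperoxide and 1 mM GSH served as substrates.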

[13] = qHTS drug screen for cell cycle checkpoint inhibitors in PARPi-resistant BRCA-mutant ovarian cancer cell lines. (AID 1963452; calls by dose curve); details: PEO1/OlaR viability, CellTiter-Glo luminescence, 96 h, stronger effect = lower value
Outline: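 PEO1, PEO4 and PEO1/OlaR ovarian cancer cells, 600 per well, exposed 96 h at 37C to a dilution series. Viability read by CellTiter-Glo luminescence, normalized to DMSO and empty wells; activity summarized as Z-AUC.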

## Nc1ncnc2c1C(c1ccccc1)c1c(ccc3ccccc13)O2 (configuration not stated)
[1]
  Potency: inactive
[2]
  outcome: inactive
[3]
  outcome: inactive
[4]
  Potency: inactive

## CCCn1c(C)nc2c(N3CCN(C)CC3)nc(C)nc21
[5]
  outcome: inactive
[6]
  Potency: inactive
[1]
  Potency: inactive

## CC(=O)NS(=O)(=O)c1ccc(NC(=O)c2cc(-c3ccc(C)c(C)c3)nc3ccccc23)cc1
[7]
  Potency: inactive
[8]
  Potency: 12.2 µM (active)
[1]
  Potency: inactive
[9]
  Potency: 44.7 µM (active)
[2]
  outcome: inactive
[3]
  activation: 5.88% [at 17.1 µM] (inactive)
[4]
  activity change, negative = inhibition: -11.1% [at 12.7 µM] (inactive)

## O=C(CSc1nc2ccccc2n1CCc1ccccc1)c1ccc(O)c(O)c1
[1]
  Potency: inactive
[9]
  Potency: 6.01 µM (active)
[2]
  outcome: inactive
[4]
  Potency: inactive
[10]
  outcome: inactive

## Cc1ccc(NS(=O)(=O)c2ccc3c(c2)CCC(=O)N3)cc1C
[1]
  Potency: inactive
[11]
  Potency: inactive

## [2H]C([2H])(Nc1nc(-c2ccccc2C([2H])(C([2H])([2H])[2H])C([2H])([2H])[2H])ncc1C)c1ccc(-n2ccnn2)cc1
[1]
  Potency: inactive
[11]
  Potency: inactive
[12]
  Potency: inactive
[13]
  Z-AUC: -0.917 (inactive)
[13]; measured here: PEO1 parental Z-AUC
  Z-AUC: -1.16
[13]; measured here: PEO4 Z-AUC
  Z-AUC: -0.866
